Some of the results follow. The hit rate among all sequences tested is not known here.
Target: furin, P09958
Assay: furin cleavage Z-score vs untreated control; higher = more cleavage, active = 3.5 or more, inactive = 1 or less, 8 variable residues between constant flanks
Outline: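 Purified furin digested bead-held 8-mer peptide–cDNA fusions at 1:10 enzyme:substrate in 0.01 ml of 50 mM HEPES pH 7.5 with CaCl2 and NaCl for 7.5, 15 or 30 min. The cleavage Z-score compares sequencing counts of released DNA with furin-free reactions on a log scale, with lowess adjustment and median absolute deviation scaling.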

Sequence of furin, P09958 (P09958 whole entry): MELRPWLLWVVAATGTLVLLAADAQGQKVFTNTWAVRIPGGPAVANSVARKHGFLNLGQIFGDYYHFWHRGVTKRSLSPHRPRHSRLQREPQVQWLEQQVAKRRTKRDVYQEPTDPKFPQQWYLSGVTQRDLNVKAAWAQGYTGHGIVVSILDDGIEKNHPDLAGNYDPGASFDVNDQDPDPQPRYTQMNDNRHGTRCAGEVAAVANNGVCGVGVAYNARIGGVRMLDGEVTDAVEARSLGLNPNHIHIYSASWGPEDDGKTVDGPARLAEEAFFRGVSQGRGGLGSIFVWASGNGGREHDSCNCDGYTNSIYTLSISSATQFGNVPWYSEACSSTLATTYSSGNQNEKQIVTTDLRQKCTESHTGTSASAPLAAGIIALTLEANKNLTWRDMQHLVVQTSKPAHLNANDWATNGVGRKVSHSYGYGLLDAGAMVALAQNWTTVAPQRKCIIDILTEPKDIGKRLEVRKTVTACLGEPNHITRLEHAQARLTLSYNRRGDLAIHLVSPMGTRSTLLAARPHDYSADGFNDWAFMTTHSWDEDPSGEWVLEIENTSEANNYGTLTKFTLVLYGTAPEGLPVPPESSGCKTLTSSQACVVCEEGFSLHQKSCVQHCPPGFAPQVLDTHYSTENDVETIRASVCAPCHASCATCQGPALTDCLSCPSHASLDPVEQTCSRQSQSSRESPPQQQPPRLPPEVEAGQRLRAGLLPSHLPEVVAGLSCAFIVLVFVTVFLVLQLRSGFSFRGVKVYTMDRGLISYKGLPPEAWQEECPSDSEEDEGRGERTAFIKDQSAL

Sequence	furin cleavage Z-score (7.5 min)	furin cleavage Z-score (15 min)	furin cleavage Z-score (30 min)
CARPARYRRGAGNASASA [FS-861]	11.5 (active)	11.1 (active)	8.69 (active)
CARPARDEGGAGNASASA [FS-2050]	-0.0204 (inactive)	-1.47 (inactive)	-0.304 (inactive)
CAKPARYRRGAGNASASA [FS-813]	12.3 (active)	12.4 (active)	9.69 (active)
CAERGFFYTPAGNASASA [EK9]	-0.00549 (inactive)	-1.03 (inactive)	-0.153 (inactive)
CAVVCCSMSFAGNASASA [HC2087]	-0.658 (inactive)	0.464 (inactive)	-0.984 (inactive)
CAEKVTSTWVAGNASASA [HC2174]	-0.438 (inactive)	1.1	-0.0879 (inactive)
CAEGQRKRRNAGNASASA [FS-19]	11.4 (active)	10.7 (active)	8.22 (active)
CACCRRKRRNAGNASASA [FS-1188]	10.9 (active)	10.1 (active)	9.12 (active)
CAGCTTPCSGAGNASASA [HC1956]	-0.873 (inactive)	-0.658 (inactive)	-0.0577 (inactive)
CAGGAARALAAGNASASA [HC233]	0.841 (inactive)	-0.114 (inactive)	-0.813 (inactive)
CAWTPCSGSWAGNASASA [HC1828]	-0.899 (inactive)	-0.739 (inactive)	-0.599 (inactive)
CAEVVTSEWVAGNASASA [HC2212]	0.969 (inactive)	-0.725 (inactive)	-0.598 (inactive)
CATTPCSISWAGNASASA [HC1884]	1.02	2.64	0.615 (inactive)
CARSIRSVAIAGNASASA [FS-3081]	-0.459 (inactive)	0.367 (inactive)	2.74
CARSDRSVPSAGNASASA [FS-2236]	-0.464 (inactive)	-1.02 (inactive)	-0.799 (inactive)
CARSIRSTGSAGNASASA [FS-1971]	8.51 (active)	7.83 (active)	8.71 (active)
CARSIRSSQNAGNASASA [FS-2806]	3.82 (active)	4.88 (active)	5.06 (active)
CAGEVPSTEDAGNASASA [HC1096]	-0.773 (inactive)	-0.136 (inactive)	0.506 (inactive)
CAPTPCSAHLAGNASASA [HC2479]	-0.112 (inactive)	0.764 (inactive)	1.86
CAFAPTLWARAGNASASA [HC1578]	0.686 (inactive)	-1.55 (inactive)	0.247 (inactive)
CAADVIPVRRAGNASASA [HC729]	-0.626 (inactive)	1.64	0.64 (inactive)
CAAKSRPVRGAGNASASA [FS-523]	6.42 (active)	5.25 (active)	5.42 (active)
CAAKSKFGYGAGNASASA [HC1419]	0.282 (inactive)	0.423 (inactive)	0.234 (inactive)

Sequence	furin cleavage Z-score (7.5 min)	furin cleavage Z-score (15 min)	furin cleavage Z-score (30 min)
CAHSSRPVRDAGNASASA [FS-1594]	6.49 (active)	7.91 (active)	7.38 (active)
CAHSKRRVRDAGNASASA [FS-663]	13.2 (active)	12.9 (active)	9.58 (active)
CAHSKRKISWAGNASASA [FS-2865]	1.39	0.543 (inactive)	1.88
CAMSKRDVLDAGNASASA [FS-2873]	-0.828 (inactive)	-0.533 (inactive)	-0.677 (inactive)
CAAKSRPKRRAGNASASA [FS-641]	10.7 (active)	12 (active)	8.13 (active)
CAKIARPKKRAGNASASA [FS-40]	0.288 (inactive)	-0.123 (inactive)	-0.964 (inactive)
CAGCTWMNSTAGNASASA [HC436]	0.97 (inactive)	0.0364 (inactive)	1.16
CAAAGQLDLSAGNASASA [HC1641]	-0.412 (inactive)	0.71 (inactive)	-1.04 (inactive)
CAEVNTSTWVAGNASASA [HC2201]	0.639 (inactive)	0.541 (inactive)	1.06
CAVVCKSMSYAGNASASA [HC91]	-0.0467 (inactive)	0.255 (inactive)	0.551 (inactive)
CATWPCSGSWAGNASASA [HC1848]	-0.614 (inactive)	-1.25 (inactive)	-0.879 (inactive)
CASLTPCTCGAGNASASA [HC720]	-1.42 (inactive)	-1.23 (inactive)	-1.24 (inactive)
CALEECSQHLAGNASASA [HC1665]	0.42 (inactive)	0.627 (inactive)	0.0701 (inactive)
CAAKSRPVRDAGNASASA [FS-522]	8.85 (active)	8.99 (active)	6.37 (active)
CARKSRPVSVAGNASASA [FS-2273]	0.443 (inactive)	-0.359 (inactive)	1.47
CARSKRGWVWAGNASASA [FS-2605]	0.844 (inactive)	3.21	4 (active)
CARVKRIFYQAGNASASA [FS-2530]	1.69	-1.51 (inactive)	0.645 (inactive)
CARVKRGSKVAGNASASA [FS-2100]	2.43	3.33	4.45 (active)
CARVKRGWVWAGNASASA [FS-2101]	2.07	4.37 (active)	8.77 (active)
CARPKRGWVWAGNASASA [FS-2164]	-0.398 (inactive)	-0.529 (inactive)	2.44
CARVESENKVAGNASASA [HC1282]	0.35 (inactive)	-0.0116 (inactive)	1.18
CARSKRSWMWAGNASASA [FS-2459]	0.863 (inactive)	2.1	6.05 (active)
